Hits are enriched below; roughly 2.8% of the tested compounds scored in any of these assays.
GALC G270D act: raises human GALC G270D mutant activity in cells | Potency, µM (series often up to 57.5 µM), hits mostly activators | hit rate 0.1% among 45,000 | P54803 | 145M-Twi-hGALC-G270D cells (Twitcher mouse brain line with human GALC G270D), HMU-beta-Gal fluorescence, 48 h; note: potency is the fitted concentration of half-maximal effect; 0% is about no effect; nearly all actives have a fitted effect of over 65% in size
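Mutant human GALC (G270D), stably expressed in a Twitcher mouse brain cell line lacking endogenous GALC, is measured in live-treated cells via 6-hexadecanoylamino-4-methylumbelliferyl-β-galactoside hydrolysis (0.1 mM final, pH 5.2) with fluorescent detection.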
B2AR arrestin ag: beta-arrestin recruitment by human beta2-adrenergic receptor ligands. 44,000 tested, under 10 active. HTLA Tango cells, beta-arrestin recruitment, luciferase luminescence, 18 h. Potency, µM (series often up to 46.1 µM), hits mostly activators. P07550;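 note: potency is the fitted concentration of half-maximal effect; 0% = DMSO and full agonism = EC100 isoproterenol or metaproterenol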
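Tango cells expressing recombinant beta2-AR and beta-arrestin were treated with compounds (up to 46 microM titration) in DMEM with 1% FBS for 18 hr at 37 degrees C. Beta-arrestin recruitment drove tTA-dependent luciferase, read by luminescence; curves were fitted and classed.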
PTAP-TSG101 blk: blocks PTAP binding to human TSG101, validation; Potency, µM (highest dose often 115 µM), hits mostly inhibitors; Q99816; 44,000 tested, under 10 active; Fluorescence polarization, FITC-PTAP peptide/Tsg101, 20 min; AID 1347069; note: potency is the fitted concentration of half-maximal effect; 0% is about no effect
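qHTS FP binding, 20 min r.t.: 10 uM Tsg101 domain + 50 nM FITC-PTAP peptide, pH 7.5 HEPES buffer with TCEP and EDTA.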
FH mod: Identification of activators of human fumarate hydratase by quantitative high-throughput screening. Fumarate hydratase, mitochondrial (Homo sapiens), P07954. FH coupled MDH/diaphorase resazurin fluorescence, 15 min. Potency, µM (titrated, usually from 79.9 µM), inactives show top-dose activity change, negative = inhibition, hits mostly inhibitors. hit rate 0.22% among 54,000. AID 1347055, 2019; note: potency is the fitted concentration of half-maximal effect; % is set by controls: 0 for no effect and ±100 for the full control effect; the screen sought activators but most active calls are inhibition curves; nearly all actives have a fitted effect of over 45% in size
GPR32 ag: activates human resolvin D1 receptor GPR32. CHO-K1 GPR32 beta-arrestin PathHunter luminescence, 90 min; zero percent set by DMSO-only wells. activation, % at 76.9 µM. hit rate 2.5% among 48,000. AID 1346428;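 active = activation of at least 60% and not above a set upper limit, about 1 call in 100 departs from these limits; inconclusive = activation of 40% to 60%, or above that upper limit; inactive = activation under 40%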; note: 0% is about no effect
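CHO-K1 cells stably expressing ProLink-tagged GPR32 and Enzyme Activator-tagged beta-arrestin were seeded at 2,500 cells/well overnight, exposed to compounds for 90 min at 37 °C, then read by beta-Gal complementation chemiluminescence after 1 h detection reagent.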
GALK inhibitor: inhibitors of human galactokinase (GALK) | P51570 | recombinant GALK, Kinase-Glo ATP luminescence, 1 h | Potency, µM (titrated, usually from 57.5 µM), inactives show at the top dose activity, negative = inhibition, hits mostly inhibitors | 44,000 tested, under 10 active | AID 1347072;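 note: plate controls were full GALK reaction for no effect and reaction lacking GALK for full effect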
Target sequence (P51570 whole entry, looked up): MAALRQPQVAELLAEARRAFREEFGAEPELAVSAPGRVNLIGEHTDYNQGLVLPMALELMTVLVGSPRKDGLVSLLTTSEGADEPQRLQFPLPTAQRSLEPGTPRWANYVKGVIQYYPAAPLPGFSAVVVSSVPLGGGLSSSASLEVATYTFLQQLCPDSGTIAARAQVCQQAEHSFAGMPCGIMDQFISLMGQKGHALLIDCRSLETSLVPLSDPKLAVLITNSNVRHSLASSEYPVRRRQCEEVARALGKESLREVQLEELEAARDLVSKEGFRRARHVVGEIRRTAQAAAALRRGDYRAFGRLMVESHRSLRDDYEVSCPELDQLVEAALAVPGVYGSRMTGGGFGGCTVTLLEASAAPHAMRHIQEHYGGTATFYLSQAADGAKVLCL
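5 nM GALK; 35 uM ATP; 100 uM D-galactose; 20 mM HEPES pH 8.0, 5 mM MgCl2, 60 mM NaCl, 1 mM DTT, 0.01% BSA; 1 h RT; Kinase-Glo Plus luminescence.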
Starred values were filed as active, the others as inactive; i = inactive; ? = inconclusive; nt = no result given; [ ] = remark or other dose. Unless noted, calls come from the whole dose curve; as a rule, active = well fitted curve in the direction sought with a large enough effect; inconclusive = small, poorly fitted or top-dose-only effect, or another doubt; inactive = no such curve, though single readings can be large; an effect the other way counts as inactive or inconclusive.

SMILES	GALC G270D act	B2AR arrestin ag	PTAP-TSG101 blk	FH mod	GPR32 ag	GALK inhibitor
O=C(N[C@H](Cc1ccccc1)C(=O)O)c1sc2cc(F)ccc2c1Cl	nt	nt	nt	1%	nt	nt
C/C=C(\C)C(=O)OCC1OC(OC2OC(COC(=O)/C(C)=C/C)C(OC3OC(CO)C(OC(=O)/C(C)=C/C)C(OC(=O)/C(C)=C/C)C3O)C(O)C2O)C(O)C(O)C1OC1OC(CO)C(OC(=O)/C(C)=C/C)C(OC(=O)/C(C)=C/C)C1O (centres undefined)	nt	nt	nt	8%[20.6 µM]	nt	nt
COc1cccc(CNCCSc2nnnn2C)c1OCc1ccc(Cl)cc1	i	i	i	-19%	116*	8%
CN1CCC(c2c(O)cc(O)c3c(=O)cc(-c4ccccc4Cl)oc23)C(O)C1 (centres undefined)	nt	nt	nt	3%	nt	nt
Cc1cccc(NC(=O)Nc2ccc(F)cc2)n1	i	i	i	-9%	-11	2%
Clc1cccc(COc2cncc(N3CCNCC3)n2)c1	nt	nt	nt	-11%	nt	nt
CCCOc1ccc(C(=O)N2CCC(c3nc4ccccc4s3)CC2)cc1	i	i	i	3%	0	6%
CN(C)CCNc1ncnc2c1cnn2-c1cccc(Cl)c1	i	i	i	-6%	87*	-5%
O=C(NCC1(c2ccccc2)CCCC1)C(=O)Nc1cccc(C(F)(F)F)c1	i	i	i	-15%	-1	3%
NS(=O)(=O)c1ccc(NC(=O)CN2C(=O)COc3ccc(Cl)cc32)cc1	i	i	i	-13%	93*	4%
O=C(Nc1ccc(N(Cc2ccsc2)C(=O)Cn2nnc3ccccc32)cc1)C1CC1	nt	nt	nt	0%	nt	nt
Cc1ccc(C(=O)NCCc2csc(-c3cccc(F)c3)n2)cc1C	i	i	i	-28%	61*	-1%
Cc1cc(N2CCN(C)CC2)nc2ccc(NC(=O)Nc3ccccc3)cc12	i	i	i	2%	?	-1%
Nc1c(S(=O)(=O)O)cc(Nc2ccc(Nc3nc(Cl)nc(Nc4ccc(S(=O)(=O)O)cc4)n3)c(S(=O)(=O)O)c2)c2c1C(=O)c1ccccc1C2=O	nt	nt	nt	5µM*	-55	nt
COc1ccc(CCNc2ncnc3c2cnn3-c2ccc(C)c(Cl)c2)cc1	i	i	i	-15%	?	3%
CCCOc1ccccc1C(=O)N1CCC(c2nc3ccccc3s2)CC1	i	i	i	-19%	104*	0%
CCOC(=O)c1noc2ncn(CC(=O)Nc3cccc(Cl)c3)c(=O)c12	i	i	i	-1%	14	0%
COc1c(C)c(C(=O)c2ccc(N)c(C(=O)O)c2)n2ccccc12	nt	nt	nt	-23%	nt	nt
O=C(Cn1ncc2c1-c1ccccc1OC2)N1CCN(c2ccccc2F)CC1	i	i	i	-23%	92*	5%
COc1ccc(N2CCN(CC(O)COc3ccc(C)cc3C)CC2)cc1 (centres undefined)	i	i	i	-23%	67*	4%
O=C(NCCN1CCC(n2c(=O)[nH]c3ccccc32)CC1)c1cc2cc(F)ccc2[nH]1	nt	nt	nt	-3%	nt	nt
COc1ccccc1NC(=O)COc1ccc(-c2nn(C)c(=O)c3ccccc23)cc1	i	i	i	-14%	95*	4%
O=C(CS(=O)(=O)c1cccc2nsnc12)N1CCN(c2cccc(C(F)(F)F)c2)CC1	i	i	i	-8%	88*	2%
CC(C)(C)Oc1ccc(OCC2Cc3ccccc3CN2C(=O)c2cccc3ccccc23)cc1 (centres undefined)	nt	nt	nt	-20%	nt	nt
O=c1cc[nH]c(=S)[nH]1	i	nt	nt	-15%[53.3 µM]	68*	nt
CCC(CC)C(=O)Nc1nnc(SCc2cc(=O)c3ccccc3[nH]2)s1	i	i	i	1%	99*	0%
Cc1ccc(NC(=O)Cn2c(=O)oc3cc(S(=O)(=O)N4CCCCC4)ccc32)c(Cl)c1	i	i	i	-12%	111*	4%

Bioassay records: PubChem, National Center for Advancing Translational Sciences (NCATS)
